Assay outcomes: PubChem BioAssay, National Center for Advancing Translational Sciences (NCATS)
Rows were chosen to be rich in hits. Some 18% of all compounds tested hit in one or more screens of this group.
TDP1 block – qHTS Assay for Inhibitors of Tyrosyl-DNA Phosphodiesterase (TDP1); Tyrosyl-DNA phosphodiesterase 1 (Homo sapiens), Q9NUW8; recombinant TDP1, AlphaScreen DNA substrate cleavage; Potency, µM (series often up to 130 µM), hits mostly inhibitors; 350,000 compounds, 0.28% hits; AID 485290, 2010; also: nearly all actives have a fitted effect of over 40% in size
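E. coli-derived human Tdp1, 1 nM final. Cpd preinc 15 min RT; substrate 15 nM final, 5 min RT; AS bead mix 10 ug/ml final, 10 min RT. Signal loss = tyrosine-FITC cleavage. No-enzyme wells = max signal.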
DT40 TDP1 no CPT – qHTS for Inhibitors of human tyrosyl-DNA phosphodiesterase 1 (TDP1): qHTS in cells in absence of CPT; Potency, µM (series often up to 46.2 µM), usual class: inhibitors; AID 686978, 2013; DT40 Tdp1-/- hTDP1 cells, no CPT, ATP luminescence, 48 h; 420,000 compounds, 15% hits; also: nearly all actives have a fitted effect of over 55% in size
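DT40 Tdp1-/-;hTDP1 cells, no CPT (DMSO vehicle only), 400 cells/well; compounds pin-transferred; ≥48 hr, 37 °C; CellTiter-Glo 30 min RT dark, luminescence read.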
DT40 TDP1 CPT – qHTS for Inhibitors of human tyrosyl-DNA phosphodiesterase 1 (TDP1): qHTS in cells in presence of CPT; chicken DT40 Tdp1-/-;hTDP1 cells + 20 nM CPT, ATP luminescence, 48 h; 420,000 compounds, 12% hits; AID 686979, 2013; Potency, µM (doses to about 46.2 µM), actives largely listed as inhibitors; also: nearly all actives have a fitted effect of over 55% in size
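Chicken DT40 Tdp1-/- cells stably complemented with human TDP1 were seeded at 400 cells/well in medium containing 20 nM camptothecin, exposed to pin-transferred compounds, and grown at 37 °C for at least 48 hr. Viability was read as ATP luminescence.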
GCN5L2 inh – qHTS Assay for Inhibitors of GCN5L2. 390,000 compounds, 0.21% hits. Histone acetyltransferase KAT2A (Homo sapiens), Q92830. GCN5L2 HAT assay, ThioGlo1 CoA-SH fluorescence. AID 504327, 2011. Potency, µM (top dose mostly 58.9 µM), actives largely listed as inhibitors
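Preincubate 20nM GCN5L2 with compound 15 min, RT → add 50uM ThioGlo1 + 75uM H3(1-25) + 70uM acetyl-CoA → read fluorescence 0 and 20 min. Primary qHTS; fluorescent artifacts likely.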
PLK1 PBD block – qHTS for Inhibitors of PLK1-PDB (polo-like kinase 1 - polo-box domain): Primary Screen. Plk1 PBD binding of FITC phosphopeptide, fluorescence polarization. 360,000 compounds, 2.8% hits. Serine/threonine-protein kinase PLK1 (Homo sapiens), P53350. Potency, µM, actives largely listed as inhibitors. AID 720504, 2013; also: series mostly up to about 57 µM; nearly all actives have a fitted effect of over 65% in size
Target sequence (P53350 whole entry, looked up, the tested form may be a part): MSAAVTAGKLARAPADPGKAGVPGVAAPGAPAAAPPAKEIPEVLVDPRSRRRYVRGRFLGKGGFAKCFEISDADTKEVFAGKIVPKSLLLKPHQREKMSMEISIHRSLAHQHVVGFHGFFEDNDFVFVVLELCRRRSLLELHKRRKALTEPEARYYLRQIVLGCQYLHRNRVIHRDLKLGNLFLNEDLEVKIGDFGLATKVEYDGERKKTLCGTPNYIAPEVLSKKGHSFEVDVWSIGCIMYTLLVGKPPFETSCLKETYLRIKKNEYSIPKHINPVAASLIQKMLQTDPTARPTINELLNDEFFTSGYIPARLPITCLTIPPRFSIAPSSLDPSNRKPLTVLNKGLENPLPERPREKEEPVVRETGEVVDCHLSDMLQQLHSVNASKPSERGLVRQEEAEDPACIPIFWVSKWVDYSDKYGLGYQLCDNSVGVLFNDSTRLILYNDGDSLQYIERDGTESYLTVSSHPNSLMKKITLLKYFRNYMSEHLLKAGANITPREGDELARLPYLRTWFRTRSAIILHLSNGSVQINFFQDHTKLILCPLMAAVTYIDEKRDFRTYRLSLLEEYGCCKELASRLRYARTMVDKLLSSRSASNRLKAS
VDR inh – Inhibitors of the vitamin D receptor (VDR): qHTS. AID 504847, 2011. Vitamin D3 receptor (Homo sapiens), P11473. VDR-SRC2-3 peptide fluorescence polarization, 2 h. 400,000 compounds, 0.93% hits. Potency, µM, hits mostly inhibitors
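FP read-out; VDR + SRC2-3 coactivator peptide; 23 nl compound by pintool; 2 h RT incubation; reagents held at 4 deg C, protected from light.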
A number is an active result; 0 = inactive; ? = inconclusive; - = no result shown. Calls follow the shape of the dose curve; as a rule, active = well fitted curve in the direction sought with a large enough effect; inconclusive = small, poorly fitted or top-dose-only effect, or another doubt; inactive = no such curve, though single readings can be large; an effect the other way counts as inactive or inconclusive.

SMILES	TDP1 block	DT40 TDP1 no CPT	DT40 TDP1 CPT	GCN5L2 inh	PLK1 PBD block	VDR inh
Cc1cccc(OCC(=O)Nc2nnc(S(=O)(=O)N3CCc4ccccc43)s2)c1	0	?	?	0	-	0
O=S(=O)(c1ccc(F)cc1)N1CN(Cc2ccco2)c2nc3ccccc3nc21	0	?	?	0	0	0
N#Cc1cccc(NC(=O)c2cc(C3CCCCN3S(=O)(=O)c3ccccc3)on2)c1 (stereo not given)	-	16.4µM	?	-	0	-
CCCn1c(NCc2ccccc2NS(=O)(=O)c2ccc(C)cc2)nc2ccccc21	0	16µM	?	0	0	0
Nc1ncc(-c2ccc(F)cc2)nc1N1CCN(CCO)CC1	-	0	0	-	0	-
COc1cc(-c2nnc(COC(=O)c3ccc(C)o3)o2)cc(OC)c1OC	20µM	?	?	0	0	0
Cc1ccc(/C=C/C(=O)Nc2ccccc2C(N)=O)cc1	0	?	21µM	0	0	0
CC1(C)CC(NC(=O)c2cc(S(=O)(=O)N3CCOCC3)ccc2Cl)CC(C)(C)N1	0	0	0	0	0	0
Cc1ccccc1C(=O)N/N=C/c1ccc([N+](=O)[O-])s1	0	13µM	16µM	0	0	0
COCCn1c(=NC(=O)c2cccs2)sc2cc(NC(C)=O)ccc21	0	0	0	0	0	0
CCN1/C(=C/c2cc[n+](CCCS(=O)(=O)[O-])c3ccccc23)Sc2ccccc21	0	0	0	0	0	0
COc1ccc2oc(-c3ccc(C)c(NC(=O)c4ccc(-c5ccccc5[N+](=O)[O-])o4)c3)nc2c1	0	9.2µM	18µM	0	-	0
c1ccc(C(c2ccccc2)N2CC3(CCNCC3)C2)cc1	-	15µM	21µM	0	-	?
Cc1ccc(NC(=O)CN(C)S(=O)(=O)c2ccc3c(c2)n(C)c(=O)c(=O)n3C)cc1C	0	0	0	0	-	0
C/C(=N\NC(=O)c1cccnc1)c1ccc(C)c([N+](=O)[O-])c1	0	0	0	0	0	0
Cc1cc(C)c(OCC(=O)N(Cc2cccc(F)c2)Cc2ccco2)c(C)c1	0	18µM	15µM	0	-	0
C=CCOn1c(=O)c(-c2ccc(OC)cc2)[n+]([O-])c2ccccc21	0	0	0	0	12µM	0
C[C@H]1CN([C@@H](C)CO)C(=O)CCCn2cc(nn2)CO[C@@H]1CN(C)C(=O)Nc1ccccc1C(F)(F)F	-	0	0	-	0	-
COc1ccc(C(C)=O)cc1CC(=O)NC1CCCCCC1	0	0	0	0	0	0
CCOc1cc(N2CCOCC2)c(OCC)cc1NC(=O)COC(=O)CCOc1cc(C)ccc1C	0	23µM	?	0	0	0
c1ccc(CCc2cccnc2)cc1	-	0	0	-	0	0
CNC1CCc2cc(OC)c(OC)c(OC)c2-c2ccc(OC)c(=O)cc21 (stereo not given)	0	-	-	0	-	0
CCOC(=O)c1nc(Nc2ccccc2OC)c2ccccc2n1	-	2.59µM	11.6µM	0	-	0
COc1ccc(S(=O)(=O)N[C@@H](C)C(=O)OCC(=O)Nc2cc3oc4ccccc4c3cc2OC)cc1	0	15µM	?	0	0	0
CC(C)(C)NC(=O)c1cccc(NC(=O)c2ccco2)c1	0	0	0	0	0	0
O=C(Nc1ccc(Br)cc1)c1ccc(F)c(S(=O)(=O)NCc2cccs2)c1	0	21µM	15µM	0	0	0
Cc1cc(C)c2c(=O)[nH]c(SCC(=O)Nc3cccc(S(=O)(=O)N(C)C)c3)nc2n1	0	0	0	0	0	0
Cc1csc(=O)n1CC(=O)Nc1ccc(Cl)c(Cl)c1	0	0	0	0	0	0
